This is an account of results in article PMC8384837, “Expanding the binding specificity for RNA recognition by a PUF domain”.

The target in the first test is PUM1 PUF domain R5-RHS (Homo sapiens, UniProt Q14671 828-1176, C1007R;R1008H;Q1011S). The test can be described thus: yeast three-hybrid, YBZ-1, SC-Leu-His + 0.5 mM 3-AT, 4 days. Particulars: tags: N-Gal4 AD-HA kept; label: inside an RPR1-promoter hybrid RNA with tandem MS2 sites; ssRNA. The method, boiled down: (§1)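 The interaction score is the logarithmic change in variant frequency from input to selection. It uses log2, with a pseudocount of 1 for absent variants, and frequencies came from PCR-amplified, Illumina-sequenced repeat regions. The libraries were Pumilio-1 PUF domains randomized at the three base-contacting residues per repeat, co-expressed with matching RNA elements in strain YBZ-1 (LexA–MS2 coat fusion, HIS3 reporter). Plating lasted four days on SC-Leu (input) or SC-Leu-His + 0.5 mM 3-AT (selection).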
Turning to “GGCUAGAACUAGUGGAUCCCCCGGCGCCCGGCGGCUCGAGCCCGGGUAAGUGUGAAUAGUCUGCAUGCCGCCGGGCGCCAUGCCUGCAGGUCGACUCUAGAAAACAUG”, the binding signal is 3.89 log2 enrichment (interaction score). For the sequence “GGCUAGAACUAGUGGAUCCCCCGGCGCCCGGCGGCUCGAGCCCGGGUAAGUGUCAAUAGUCUGCAUGCCGCCGGGCGCCAUGCCUGCAGGUCGACUCUAGAAAACAUG”, the binding signal is 5.1 log2 enrichment (interaction score). In the case of “GGCUAGAACUAGUGGAUCCCCCGGCGCCCGGCGGCUCGAGCCCGGGUAAGUGUAAAUAGUCUGCAUGCCGCCGGGCGCCAUGCCUGCAGGUCGACUCUAGAAAACAUG”, the binding signal was 4.26 log2 enrichment (interaction score). Same read-out and setting: as for “GGCUAGAACUAGUGGAUCCCCCGGCGCCCGGCGGCUCGAGCCCGGGUAAGUGUUAAUAGUCUGCAUGCCGCCGGGCGCCAUGCCUGCAGGUCGACUCUAGAAAACAUG”, the figure is 5.74 log2 enrichment (interaction score).

Another test addresses PUM1 PUF domain R4-CNV (Homo sapiens, UniProt Q14671 828-1176, N971C;H972N;Q975V). The test is described as above. Particulars: tags: N-Gal4 AD-HA kept; label: inside an RPR1-promoter hybrid RNA with tandem MS2 sites; ssRNA. An outline of the steps: as §1
Take “GGCUAGAACUAGUGGAUCCCCCGGCGCCCGGCGGCUCGAGCCCGGGUAAGUGUAUAUAGUCUGCAUGCCGCCGGGCGCCAUGCCUGCAGGUCGACUCUAGAAAACAUG”: the binding signal is 3.21 log2 enrichment (interaction score). The same measure, in the same setting: as for “GGCUAGAACUAGUGGAUCCCCCGGCGCCCGGCGGCUCGAGCCCGGGUAAGUGUAAAUAGUCUGCAUGCCGCCGGGCGCCAUGCCUGCAGGUCGACUCUAGAAAACAUG”, the figure is 0.77 log2 enrichment (interaction score); as for “GGCUAGAACUAGUGGAUCCCCCGGCGCCCGGCGGCUCGAGCCCGGGUAAGUGUACAUAGUCUGCAUGCCGCCGGGCGCCAUGCCUGCAGGUCGACUCUAGAAAACAUG”, 2.79 log2 enrichment (interaction score).

Another test concerns the target PUM1 PUF domain R5-KFS (Homo sapiens, UniProt Q14671 828-1176, C1007K;R1008F;Q1011S). The description is as above. Particulars: tags: N-Gal4 AD-HA kept; label: inside an RPR1-promoter hybrid RNA with tandem MS2 sites; ssRNA. The method, boiled down: as §1
Turning to “GGCUAGAACUAGUGGAUCCCCCGGCGCCCGGCGGCUCGAGCCCGGGUAAGUGUCAAUAGUCUGCAUGCCGCCGGGCGCCAUGCCUGCAGGUCGACUCUAGAAAACAUG”, the binding signal is 5.16 log2 enrichment (interaction score). For “GGCUAGAACUAGUGGAUCCCCCGGCGCCCGGCGGCUCGAGCCCGGGUAAGUGUAAAUAGUCUGCAUGCCGCCGGGCGCCAUGCCUGCAGGUCGACUCUAGAAAACAUG”, the binding signal was 4.28 log2 enrichment (interaction score).

Regarding “GGCUAGAACUAGUGGAUCCCCCGGCGCCCGGCGGCUCGAGCCCGGGUAAGUGUUAAUAGUCUGCAUGCCGCCGGGCGCCAUGCCUGCAGGUCGACUCUAGAAAACAUG”, the binding signal was 5.06 log2 enrichment (interaction score).
